FECH inh: inhibitors of human ferrochelatase; P22830; purified FECH, Ni-mesoporphyrin absorbance 550 nm; calls only at 10 µM (by protocol); hit rate 3.3% among 20,000;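 active = enzyme reaction rate more than 3 SD below the solvent-only control wells on the same plate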;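 note: lower slope than DMSO wells means FECH inhibition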
Target sequence (P22830 whole entry, looked up): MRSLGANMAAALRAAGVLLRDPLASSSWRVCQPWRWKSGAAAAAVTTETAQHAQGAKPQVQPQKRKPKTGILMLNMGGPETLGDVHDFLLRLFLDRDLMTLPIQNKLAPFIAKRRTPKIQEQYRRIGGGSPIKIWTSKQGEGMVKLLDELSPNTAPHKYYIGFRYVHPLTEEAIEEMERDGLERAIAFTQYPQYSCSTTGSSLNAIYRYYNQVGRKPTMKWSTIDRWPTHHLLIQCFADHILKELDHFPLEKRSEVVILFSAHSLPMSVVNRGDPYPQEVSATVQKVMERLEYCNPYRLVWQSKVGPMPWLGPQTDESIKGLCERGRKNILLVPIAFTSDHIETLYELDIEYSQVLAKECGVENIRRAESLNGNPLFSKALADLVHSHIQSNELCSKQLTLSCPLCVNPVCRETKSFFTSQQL
* marks the source's active call; other numbers are inactive results; i = inactive; + = active, no number. The sample as a whole holds a higher share of hits than the screen did.

SMILES	FECH inh
CC(C)CCNC(=O)c1nc[nH]c1C(=O)NCc1cccc(C(F)(F)F)c1	i
COc1cccc(-c2nc(CSc3nc(C(F)(F)F)cc(=O)[nH]3)c(C)o2)c1OC	i
O=c1cc(CNc2ccc(Br)cc2)nc2nc(NCc3ccc(F)cc3)[nH]n12	i
CCn1c(C2CCCN(S(=O)(=O)N3CCCC3)C2)n[nH]c1=O (stereo not given)	i
CCc1ocnc1C(=O)N(C)CCc1nc2c(C)cccc2[nH]1	i
CCN1C(SCC(=O)Nc2cccc(C)c2C)=NS(=O)(=O)c2ccccc21	+
Cc1ccccc1-c1nc2nc(CNc3ccc(Cl)cc3)cc(=O)n2[nH]1	+
Cc1ccc(CN2CC(=O)N(Cc3ccccc3)c3ccccc3S2(=O)=O)cc1	i
O=C(NCc1ccccc1)c1nc[nH]c1C(=O)N1CCN(Cc2ccccc2)CC1	i
CC(C)(C)CNC(=O)c1[nH]cnc1C(=O)NC1CCCCC1	i
COc1cc(C(=O)Nc2ccccc2Sc2c(C)c(C)nc3ncnn23)cc(OC)c1OC	i
Fc1ccc(Nc2nc(NCC3CCCO3)nc3c2cnn3-c2ccccc2)cc1 (stereo not given)	i
Cc1cccnc1NCCNC(=O)CC1C(=O)NCCN1C1CCCC1 (stereo not given)	i
CC(C)CN(CC(C)C)c1ncc(NS(=O)(=O)c2cccs2)cc1C(=O)O	i
c1ccc(-c2ncn(CCCc3cccnc3)c2C2CC2)cc1	i
Cc1ccc(NC(=O)N2CCC(n3c(C)nc4cccnc43)CC2)cc1F	i
Cc1ccc(Cl)cc1N1CCN(C(=O)c2nc3ccccc3n(C)c2=O)CC1	i
Cc1ccc(Nc2cc(C)nc(Nc3ccc(NC(=O)c4cccc(C(F)(F)F)c4)cc3)n2)cc1	i
CN(C)CCNS(=O)(=O)c1cc(C(=O)N2CCCC2)cs1	i
CC(Cc1cnccn1)NC(=O)c1cc(-c2ccccc2)nn1C (stereo not given)	i
CCOC(=O)CNS(=O)(=O)c1cc(N2C(=O)CCS2(=O)=O)ccc1C	+
COc1ccccc1CNc1nc2nc(CNc3ccccc3OC)cc(=O)n2[nH]1	i
Cc1cc(F)ccc1CC(=O)N1CCNCC1C(=O)NC1CC1 (stereo not given)	i
O=S(=O)(c1ccccc1)N1CCC(n2c(-c3ccccc3)nc3cccnc32)CC1	i
COc1cccc(NCc2nc3nc(C)c(Cc4ccc(Cl)cc4)c(=O)n3[nH]2)c1	+
SMILES	FECH inh
CCCc1c(C)nc2ncnn2c1Sc1ccc(NC(=O)c2ccccc2OCC)cc1	+
Cc1ccc(NC(=O)C2CCN(S(=O)(=O)c3cc4c(cc3C)NC(=O)CO4)CC2)nc1	+
CCOC(=O)CCc1c(C)nc2nc(CNc3ccccc3Cl)[nH]n2c1=O	i
c1ccc(-c2ncn(CCc3cccs3)c2C2CCOC2)cc1 (stereo not given)	i
Cn1nnc(-c2ccc(C(=O)Nc3cnc4n3CCCC4)cc2)n1	+
CCCCS(=O)(=O)N1CCCn2nc(-c3nc4ccccc4[nH]3)cc2C1	i
CC(=O)Nc1ccc(S(=O)(=O)N2CCN(c3nc(C)cc(N4CCCC4)n3)CC2)cc1	i
CCCc1c(C)nc2ncnn2c1Sc1ccccc1NC(=O)c1ccc(F)cc1	i
COc1ccccc1Cn1c(CNS(=O)(=O)c2ccc(C(C)(C)C)cc2)nc2cccnc21	+
COc1ccccc1CNC(=O)c1[nH]cnc1C(=O)NCCN(C)C	i
CC(C)CCNC(=O)c1nc[nH]c1C(=O)NCC1CC1	i
CC(C)CC1(CO)CCCN(C(=O)CCC(=O)NC2CCCC2)C1 (stereo not given)	i
CCCn1ccnc1-c1nccn1-c1ccc(OC)nc1OC	i
COc1ccc(CN2CCN(C(=O)c3nc4ccccc4n(C)c3=O)CC2)c(OC)c1OC	+
O=C(CCCn1nnc(-c2ccc(F)cc2)n1)Nc1cnc2n1CCCC2	i
COc1ccc(S(=O)(=O)N2CCN(c3nc(C)cc(N4CCCC4)n3)CC2)cc1C	i
COc1ccc(CN(C)C(=O)CCc2nc(-c3ccccc3C)no2)c2cccnc12	i
Cc1ccc(Cl)cc1NCc1nc2nc3c(c(=O)n2[nH]1)CCC3	+
O=C(NCc1ccccn1)c1nc[nH]c1C(=O)NCc1ccccn1	+
CC(=O)Nc1nc2n(n1)C(c1c(F)cccc1Cl)C=C(c1ccc(C)cc1)N2 (stereo not given)	i
Cc1ccc(NC(=O)CN2c3ccc(Br)cc3-c3ccccc3S2(=O)=O)cc1	+
CCCc1cc(=O)n2[nH]c(CNc3cccc(C(F)(F)F)c3)nc2n1	+
CCCc1cc(=O)n2[nH]c(CNc3ccccc3OCC)nc2n1	i
CCN1CCc2c(sc(NC(=O)CN3C(=O)CCC3=O)c2-c2nc3ccccc3s2)C1	i
O=C(Cn1cnnn1)N1CCC(c2cc(-c3ccccc3Cl)n[nH]2)CC1	i
SMILES	FECH inh
CC(C)C(=O)Nc1nc2cc(NC(=O)C3CCCN(S(=O)(=O)N4CCCC4)C3)ccc2s1 (stereo not given)	i
CCc1cccc(CC)c1NS(=O)(=O)c1cc(N2C(=O)CCS2(=O)=O)ccc1OC	i
CNC(=O)[C@@H]1C[C@H](N)CN1C(=O)C1Cc2ccccc2C1	i
COCCc1noc(C2CCCN2CC(=O)N2CCCc3cc(C)ccc32)n1 (stereo not given)	i
Cc1ccc(S(=O)(=O)N(Cc2nc3nc(C)cc(C)n3n2)c2ccc(Cl)cc2)cc1	+
O=c1c2c(nc3nc(CNc4ccc(Cl)cc4)[nH]n13)CCC2	+
COc1cccc([C@@H](C)Nc2nc(-c3cccnc3)nc3c2CCNC3)c1	i
CC1(C)CNC(=O)c2nc(-c3cccc(OC(F)F)c3)[nH]c2C1	i
CCN1C(SCC(=O)Nc2ccc(Cl)cc2F)=NS(=O)(=O)c2ccccc21	+
CCNc1ncc(C(=O)N2CCC(=O)N(CC3CC3)C(C(C)C)C2)cn1 (stereo not given)	i
O=c1cc(CNc2cccc(Cl)c2)nc2nc(NCc3ccccc3)[nH]n12	i
Cc1cc(C)n2c(SCc3cc(=O)n4oc(C)cc4n3)nnc2n1	i
Cc1ccccc1-c1nc2nc(CN3CCOCC3)cc(=O)n2[nH]1	i
CN1CCCC(C(=O)N2CCc3c(nc(-c4ccccc4)[nH]c3=O)C2)C1 (stereo not given)	i
CCCC1COCCN1Cc1cc(C)[nH]n1 (stereo not given)	i
COCCNc1cc(-c2cc(C)c(C)[nH]c2=O)c2cc[nH]c2n1	i
Cc1nn(CCNC(=O)C(=O)c2cccnc2)c(C)c1Cl	i
O=c1c(Nc2cccc(F)c2)c(-c2ccc3c(c2)CCCC3)c1=O	i
Cc1ccc(C2=CC(c3ccccc3Cl)n3nc(NC(=O)c4cccc(C)c4)nc3N2)cc1 (stereo not given)	i
Cc1ccc(Nc2cc(C)nc(Nc3ccc(NC(=O)c4cc(C)cc(C)c4)cc3)n2)cc1	i
CCc1c(C)nc2ncnn2c1Sc1ccc(NC(=O)Nc2cccc(C)c2)cc1	i
COC(=O)c1ccccc1NC(=O)CSCc1nc(-c2ccc(F)cc2)no1	i
COc1ccc(OCCNS(=O)(=O)c2cc(N3C(=O)CCS3(=O)=O)ccc2C)cc1	i
CS(=O)(=O)CCN1CCN(c2nccc(CCC(F)(F)F)n2)CC1	i
CC(Cc1cnccn1)NC(=O)c1cccc(-c2cccc(F)c2)c1 (stereo not given)	i
Cc1ccc(NC(=O)CN2CCN(Cc3cccc(C)c3)S2(=O)=O)cc1	+
Cc1ccc(CN2CCCN(CC(=O)Nc3ccc(C)c(C)c3)S2(=O)=O)cc1	i
CCOC(=O)c1c(NC(=O)C2=COCCO2)sc2c1CCN(Cc1ccccc1)C2	i

Assay outcomes from PubChem.
